This assay addresses T1, Proteasome subunit beta (Trypanosoma cruzi) (UniProt O96673).
T1 sequence (whole entry): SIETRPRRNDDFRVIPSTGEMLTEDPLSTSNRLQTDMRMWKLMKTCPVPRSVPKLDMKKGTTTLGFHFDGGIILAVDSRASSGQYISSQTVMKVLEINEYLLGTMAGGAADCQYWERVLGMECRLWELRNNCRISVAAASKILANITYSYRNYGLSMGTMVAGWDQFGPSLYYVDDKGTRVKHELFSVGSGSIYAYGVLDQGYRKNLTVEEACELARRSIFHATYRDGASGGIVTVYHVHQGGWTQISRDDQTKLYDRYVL
Description: Trypanosoma cruzi proteasome chymotrypsin-like activity (TcProtChymo) assay. Type of assay: functional. Also noted: scale not given: in the data most compounds retested in dose-response had high values. Particulars: 9.37 µM.
For the compound `Cc1nc(C2CCCN2CC(=O)N(Cc2ccsc2)C2CC2)no1` (centres undefined), the Percent Effect amounted to 10.6%.
As for `CC(C)S(=O)(=O)N1CCC(c2cc3n(n2)[C@@H](C(F)(F)F)C[C@@H](C)N3)C1` (some centres undefined), the figure is 5.02%.
As for `O=C(CSCC1CC1)N1CCCC(c2nccn2Cc2ccncc2)C1` (centres undefined), the figure is 7.37%.
As for `CC(=O)N1CCCN(c2nccc(-c3cn(C)nc3C)n2)CC1`, the figure is 9.24%; as for `COc1ccc(C2CCCN2S(=O)(=O)N(C)CC(C)C)cc1` (centres undefined), 5.61%; as for `Cc1cccc2[nH]c(C3CCN(C(=O)c4ccnn4C)CC3)nc12`, 15.1%.
For the compound `Cc1nc(CN2CCc3nn(C(C)C)c(=O)cc3C2)oc1C`, the Percent Effect came out at 10.4%.
The figure for `COc1cc(CNC(=O)NCc2c(C)cc(C)[nH]c2=O)ccc1C` is 11.9%; for `Fc1cccc(-c2nc(CN3CCOC(Cn4cccn4)C3)co2)c1` (centres undefined) it is 4.68%; for `O=C([C@@H]1CC[C@@H]2[C@@H](CCN2Cc2ccoc2)O1)N1CCCC1` it is 17.9%.
As for `Cn1cccc1C(=O)N1CCC2(CC1)CN(c1ccccn1)CCO2`, the figure is 5.49%; as for `CCc1ccc(NS(=O)(=O)CC2=NC(=O)n3cccc3C2=O)cc1`, 6.1%; as for `CC(=O)c1ccc(OCC(=O)NC(C)CCc2ccco2)cc1` (centres undefined), 19.8%.
Take `CN(C)CC(=O)N1CCCC2(CCC(=O)N(CCc3c[nH]cn3)C2)C1` (centres undefined): the Percent Effect is 11%.
As for `N#Cc1cccc(S(=O)(=O)N2CCCCC2CCN2CCCC2=O)c1` (centres undefined), the figure is 8.99%; as for `O=C(NCC(O)c1ccc(F)c(F)c1)c1cccnc1O` (centres undefined), 24.9%; as for `Cc1cccc(CN2C(=O)CC[C@@H]3[C@H]2CCN3Cc2ccc(C)s2)n1`, 9.43%.
As to `CC(=O)N1CC[C@H]2OCC[C@@]2(C(=O)NCc2ccco2)C1`, the Percent Effect amounted to 11.3%.
As to `CSC(C)(C)CNC(=O)NC1CCN(C)CC1`, the Percent Effect turned out to be 0%.
The figure for `CN(Cc1ncc(-c2ccccc2)o1)CC1CCCN1c1cccnn1` (centres undefined) is 1.54%; for `Cc1noc([C@H]2C[C@@H]3CCN(CC4CC4)C[C@H]3O2)n1` it is 3.13%; for `O=C(O)c1cc2c(nc1O)CC(c1cccc(Cl)c1)CC2=O` (centres undefined) it is 7.21%.
The figure for `COCCCC(=O)NS(=O)(=O)c1ccc2c(c1)OCCCO2` is -0.0846%; for `Cc1nn(C)c(Cl)c1CNCc1cccnc1N1CCOCC1` it is 21%; for `CN(Cc1ccc(F)cc1)CC1(O)CCCN(CC(C)(C)C)C1=O` (centres undefined) it is -3.16%.
As for `CN(CC(=O)N1CCC(Oc2ccccc2)CC1)c1cnccn1`, the figure is 5.75%; as for `CC(=O)N1CCn2c(COCc3csc(C)n3)cnc2C1C` (centres undefined), 9.57%; as for `Cc1cc(C)c(CNC(=O)N2CCCC2C(N)=O)c(=O)[nH]1` (centres undefined), 23.5%.
For the compound `Cc1ccc(N2CCCC(NCC(=O)NCC3CC3)C2)nn1` (centres undefined), the Percent Effect was determined as 15.8%.
Regarding `O=C1CC(c2ccc(F)c(F)c2)c2snc(C(=O)O)c2N1` (centres undefined), the Percent Effect was determined as 2.77%.
Consider `Cc1nc(-c2ccccc2)sc1C(=O)NCCNc1ncccn1`, for which the Percent Effect is 3.98%.
Take `CNS(=O)(=O)c1cccc(CNC(=O)c2c(C)nn(C)c2C)c1`: the Percent Effect came out at 9.78%.
As for `Clc1ccc(CN2CCCC(Cn3cncn3)C2)c2ncccc12` (centres undefined), the figure is 12%.
As for `CCN(CC)Cc1cn2c(n1)CN(C(=O)c1cnccn1)CC2`, the figure is 19.9%; as for `CN(C)C(=O)[C@H]1C[C@@H]2CN(S(=O)(=O)Cc3ccccc3)C[C@H]1O2`, 7.49%; as for `CCc1nc(C2CCCN(C(=O)c3cccc4cn[nH]c34)C2)no1` (centres undefined), 6.64%.
As for `CC(C(=O)NCCOc1ccc2c(c1)OCO2)n1cncn1` (centres undefined), the figure is 11.6%; as for `CC(C)OCCCNC(=O)CN1CCC(N2CCN(C)C2=O)CC1`, 7.45%.
With `CN(C)c1nc2c(c(=O)[nH]1)CCN(C(=O)c1cccc3nccnc13)C2`, the Percent Effect was 19.1%.

The values are drawn from ChEMBL document CHEMBL3988442, “University of Dundee, Small-Polar-MMV Screening Library” (2021).
